Source: PubChem
GDH-TPI counter-1 – GDH-TPI coupled enzyme inhibition counter-screen; GDH-TPI coupled enzyme counterscreen, NADH absorbance; inhibition, % at 4.8 µM; actives 1.2% (n = 360,000); in the data active = inhibition above about 30%
FBA Mtb inh – Mtb fructose-bisphosphate aldolase inhibition | P9WQA3 | purified M. tuberculosis FBA, fluorescence read-out | inhibition, % at 1 µM | actives 2.3% (n = 360,000) | AID 588726
Target sequence (P9WQA3 whole entry, looked up): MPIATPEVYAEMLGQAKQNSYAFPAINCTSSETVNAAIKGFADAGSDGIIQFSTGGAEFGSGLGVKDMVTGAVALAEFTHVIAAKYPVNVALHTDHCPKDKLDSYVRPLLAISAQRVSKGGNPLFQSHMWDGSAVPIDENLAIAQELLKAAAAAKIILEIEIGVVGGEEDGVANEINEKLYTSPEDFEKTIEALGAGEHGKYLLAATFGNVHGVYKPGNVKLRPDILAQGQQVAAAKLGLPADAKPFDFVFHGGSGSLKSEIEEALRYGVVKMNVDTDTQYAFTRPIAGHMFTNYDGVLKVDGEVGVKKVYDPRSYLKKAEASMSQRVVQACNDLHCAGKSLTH
SARS 3CLpro inh – SARS-CoV 3CLpro protease inhibition; P0C6X7; recombinant SARS-CoV 3CLpro, quenched FRET peptide cleavage; inhibition, % at 6 µM; actives 0.14% (n = 290,000); AID 1706; in the data active = inhibition above about 12%
Mtb BioA inh – BioA (M. tuberculosis) enzyme inhibition. actives 0.096% (n = 360,000). inhibition, % at 9.99 µM. AID 602481. purified M. tuberculosis BioA enzyme, plate reader; in the data active = inhibition above about 40%
FadD28 binding – M. tuberculosis FadD28 bisubstrate binding inhibition | FadD28 bisubstrate probe binding, fluorescence polarization | inhibition, % at 12.5 µM | actives 0.22% (n = 360,000); in the data active = inhibition above about 8.5%, passing the limit was not always enough
Mtb FBA inh conf – confirmation of M. tuberculosis fructose-bisphosphate aldolase inhibitors; actives 78% (n = 5,600); purified M. tuberculosis FBA, fluorescence read-out; shares compounds with FBA Mtb inh; inhibition, % at 1 µM
GDH-TPI counter-2 – inhibits GDH-TPI coupling enzymes, flagging Mtb FBA hits. shares compounds with FBA Mtb inh. GDH-TPI coupled enzyme counterscreen, fluorescence. inhibition, % at 1 µM. actives 81% (n = 5,600); in the data active = inhibition above about 10%
A number is an active result. In the library only some 3.1% were active in any assay of this set; here they are far more common. Rule as the data show it, unless noted: active = inhibition above about 27%; inactive = the rest.

What do the screens show for `CCOc1ccc(Nc2oc(-c3ccco3)nc2C#N)cc1`?
GDH-TPI counter-1: inactive; FBA Mtb inh: inactive; SARS 3CLpro inh: inactive; Mtb BioA inh: inactive; FadD28 binding: inactive

What do the screens show for `O=C(CSc1ccc2nc(-c3ccccc3)cn2n1)NCC1CCCO1` (configuration not stated)?
GDH-TPI counter-1: inactive; FBA Mtb inh: 111; SARS 3CLpro inh: inactive; Mtb BioA inh: inactive; FadD28 binding: inactive; Mtb FBA inh conf: active; GDH-TPI counter-2: active

What do the screens show for `CN1Cc2c(N3CCOCC3)nc3sc(C(=O)c4ccc(Br)cc4)c(N)c3c2CC1(C)C`?
GDH-TPI counter-1: inactive; FBA Mtb inh: inactive; SARS 3CLpro inh: inactive; Mtb BioA inh: inactive; FadD28 binding: inactive

What do the screens show for `CCC(=O)N(C)C[C@@H]1Oc2cc(-c3ccccc3C)ccc2S(=O)(=O)N([C@H](C)CO)C[C@H]1C`?
Mtb BioA inh: inactive

What do the screens show for `O=C(O)c1ccc(COc2ccc3c4c(c(=O)oc3c2)CCC4)o1`?
GDH-TPI counter-1: inactive; FBA Mtb inh: 34; SARS 3CLpro inh: inactive; FadD28 binding: inactive; Mtb FBA inh conf: 95; GDH-TPI counter-2: 64

How did CO[C@H]1CN(C)C(=O)c2cc(NC(=O)C3CC3)ccc2OC[C@H](C)N(CC2CCOCC2)C[C@H]1C do in these assays?
Mtb BioA inh: inactive

What do the screens show for `O=C(C1CCN(S(=O)(=O)N2CCOCC2)CC1)N1CCN(c2ccc(F)cc2)CC1`?
GDH-TPI counter-1: inactive; FBA Mtb inh: inactive; SARS 3CLpro inh: inactive; Mtb BioA inh: inactive; FadD28 binding: inactive

Results for CC12CC[C@H]3[C@@H](CCC4(O)C[C@H](O)CCC34/C=N/NC(=O)c3ccc(O)cc3)C1(O)CCC2C1=CC(=O)OC1 (some centres not stated) ?
GDH-TPI counter-1: inactive; FBA Mtb inh: inactive; SARS 3CLpro inh: inactive; Mtb BioA inh: inactive; FadD28 binding: inactive

What do the screens show for `Clc1ccccc1CN1CCN(/N=C/C=C\c2ccco2)CC1`?
GDH-TPI counter-1: inactive; FBA Mtb inh: inactive; SARS 3CLpro inh: inactive; FadD28 binding: inactive

Results for Cc1ccc(C(=O)N/C(=C\c2ccco2)C(=O)NCCCN2CCOCC2)cc1C ?
GDH-TPI counter-1: inactive; FBA Mtb inh: inactive; SARS 3CLpro inh: inactive; Mtb BioA inh: inactive; FadD28 binding: inactive

Results for C[C@H](NC(=O)C[C@@H]1C[C@H]2c3cc(NS(=O)(=O)c4ccc(F)cc4)ccc3O[C@H]2[C@H](CO)O1)c1ccccc1 ?
Mtb BioA inh: inactive

Results for COc1ccc(OC)c(/C=C/C(=O)Nc2cccc(S(=O)(=O)NC3=NCCCCC3)c2)c1 ?
GDH-TPI counter-1: inactive; FBA Mtb inh: inactive; Mtb BioA inh: inactive; FadD28 binding: inactive

What do the screens show for `C[C@H](CO)N1C[C@H](C)[C@@H](CN(C)S(=O)(=O)c2ccc(F)cc2)Oc2ccc(NC(=O)C3CC3)cc2CC1=O`?
Mtb BioA inh: inactive

Results for COc1ccc(-c2ccc3nnc(SCC(=O)NCC4CCCO4)n3n2)cc1 (configuration not stated) ?
GDH-TPI counter-1: inactive; FBA Mtb inh: 34; Mtb BioA inh: inactive; FadD28 binding: inactive; Mtb FBA inh conf: 172; GDH-TPI counter-2: 120

Results for CCCCCCCNC(=O)COc1ccc2c(c1)C(=O)CC(C)(C)O2 ?
GDH-TPI counter-1: inactive; FBA Mtb inh: 42.7; SARS 3CLpro inh: inactive; Mtb BioA inh: inactive; FadD28 binding: inactive; Mtb FBA inh conf: 56.0; GDH-TPI counter-2: 56.4

How did Cc1ccc2cc3cc(C(=O)NCCCN4CCCCCC4)oc3nc2c1 do in these assays?
GDH-TPI counter-1: inactive; FBA Mtb inh: 75; SARS 3CLpro inh: inactive; Mtb BioA inh: inactive; FadD28 binding: inactive; Mtb FBA inh conf: 97; GDH-TPI counter-2: 47

How did Cc1cc(-c2nc3ncccc3o2)ccc1NC(=S)NC(=O)c1ccco1 do in these assays?
GDH-TPI counter-1: inactive; FBA Mtb inh: 32.9; SARS 3CLpro inh: inactive; FadD28 binding: inactive; Mtb FBA inh conf: 39.4; GDH-TPI counter-2: 32.2

What do the screens show for `CCCCN(CC)C(=O)c1cc2cc3ccc(OC)cc3nc2o1`?
GDH-TPI counter-1: 34; FBA Mtb inh: 41; SARS 3CLpro inh: inactive; Mtb BioA inh: inactive; FadD28 binding: inactive; Mtb FBA inh conf: 98; GDH-TPI counter-2: 78

Results for CC(C)CCNc1c(-c2cccs2)nc2ccccn12 ?
GDH-TPI counter-1: inactive; FBA Mtb inh: 46.4; SARS 3CLpro inh: inactive; FadD28 binding: inactive; Mtb FBA inh conf: 37.5; GDH-TPI counter-2: 20.7

Results for CCOC(=O)c1cc2c(=O)n3ccccc3nc2n(C)c1=NC(=O)c1c(-c2c(F)cccc2Cl)noc1C ?
GDH-TPI counter-1: inactive; FBA Mtb inh: 33.1; Mtb BioA inh: inactive; FadD28 binding: inactive; Mtb FBA inh conf: 162.2; GDH-TPI counter-2: 131.6

What do the screens show for `NC(=O)C1(N2CCCCC2)CCN(C(=O)c2cccn3c(=O)c4cc(Cl)ccc4nc23)CC1`?
GDH-TPI counter-1: inactive; FBA Mtb inh: 40; SARS 3CLpro inh: inactive; Mtb BioA inh: inactive; FadD28 binding: inactive; Mtb FBA inh conf: inactive; GDH-TPI counter-2: inactive

What do the screens show for `COc1ccc(OC)c(Nc2ncnc3sc(-c4ccccc4)cc23)c1`?
GDH-TPI counter-1: inactive; FBA Mtb inh: inactive; SARS 3CLpro inh: inactive; FadD28 binding: inactive

How did Cc1ccsc1C1Nc2ccccc2C(=O)N1O (configuration not stated) do in these assays?
GDH-TPI counter-1: inactive; FBA Mtb inh: inactive; SARS 3CLpro inh: inactive; Mtb BioA inh: inactive; FadD28 binding: inactive

Results for Cn1cnc(S(=O)(=O)N2CCCCN3[C@H](C2)[C@H](c2ccc(C4=CCCC4)cc2)[C@@H]3CO)c1 ?
Mtb BioA inh: inactive

Results for CC(=O)NN1CCc2cc3ccc(C)cc3nc21 ?
GDH-TPI counter-1: inactive; FBA Mtb inh: 40; SARS 3CLpro inh: inactive; Mtb BioA inh: inactive; FadD28 binding: inactive; Mtb FBA inh conf: inactive; GDH-TPI counter-2: inactive

Results for Cc1ccc2cc3cc(C(=O)NCCCN4CCc5ccccc5C4)oc3nc2c1 ?
GDH-TPI counter-1: 35; FBA Mtb inh: 70; SARS 3CLpro inh: inactive; Mtb BioA inh: inactive; FadD28 binding: inactive; Mtb FBA inh conf: 184; GDH-TPI counter-2: 134

What do the screens show for `CCCn1nc2cc(C(=O)NC3CCc4ccccc43)ccc2c1OCC` (configuration not stated)?
GDH-TPI counter-1: inactive; FBA Mtb inh: 39.5; SARS 3CLpro inh: inactive; Mtb BioA inh: inactive; FadD28 binding: inactive; Mtb FBA inh conf: 71.4; GDH-TPI counter-2: 63.7

How did CC(C)C#Cc1cnc2c(c1)C(=O)N([C@@H](C)CO)C[C@H](C)[C@H](CN(C)Cc1cncnc1)O2 do in these assays?
Mtb BioA inh: inactive

How did COCCNC(=O)C1(C)CCN(C(=O)c2ccc(F)c(C)c2)C1 (configuration not stated) do in these assays?
GDH-TPI counter-1: inactive; FBA Mtb inh: inactive; Mtb BioA inh: inactive; FadD28 binding: inactive

Results for CC1(C(=O)N(CC(=O)NC2CCCC2)Cc2ccco2)CC(=O)N=C2C=CC=CN21 (configuration not stated) ?
GDH-TPI counter-1: inactive; FBA Mtb inh: 65.0; SARS 3CLpro inh: inactive; Mtb BioA inh: inactive; FadD28 binding: inactive; Mtb FBA inh conf: 118.4; GDH-TPI counter-2: 71.9

What do the screens show for `CCCn1c(-c2cccs2)nc2c1c(=O)[nH]c(=O)n2Cc1ccccc1`?
GDH-TPI counter-1: inactive; FBA Mtb inh: 32.5; SARS 3CLpro inh: inactive; Mtb BioA inh: inactive; FadD28 binding: inactive; Mtb FBA inh conf: 130.5; GDH-TPI counter-2: 102.4

How did C/C(=N\NC(=O)c1cc(-c2cccc(OC(C)C)c2)nc2ccccc12)c1cccnc1 do in these assays?
GDH-TPI counter-1: inactive; FBA Mtb inh: inactive; SARS 3CLpro inh: inactive; Mtb BioA inh: inactive; FadD28 binding: inactive
